The supplement of paper PMC3545927
The other results are listed elsewhere or left out. The hit rate among all sequences tested is not known here.

Target: furin, P09958
Assay: furin cleavage Z-score vs untreated control; higher = more cleavage, active = 3.5 or more, inactive = 1 or less, 8 variable residues between constant flanks
Method: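 Multiplexed peptide-cDNA fusion cleavage assay. 8-mer variable peptides flanked by constant Cys-Ala (N-term) and Ala-Gly-Asn-Ala-Ser-Ala-Ser-Ala (C-term) and conjugated to a cDNA oligonucleotide were bead-immobilised via the N-terminus. They were treated with purified furin at a 1:10 enzyme:substrate ratio in 50 mM HEPES pH 7.5, 1 mM CaCl2, 100 mM NaCl for 7.5, 15 or 30 min. Released cDNA was counted by next-generation sequencing, and log counts versus no-furin controls were lowess-adjusted and converted to robust Z-scores.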

furin, P09958, sequence (P09958 whole entry): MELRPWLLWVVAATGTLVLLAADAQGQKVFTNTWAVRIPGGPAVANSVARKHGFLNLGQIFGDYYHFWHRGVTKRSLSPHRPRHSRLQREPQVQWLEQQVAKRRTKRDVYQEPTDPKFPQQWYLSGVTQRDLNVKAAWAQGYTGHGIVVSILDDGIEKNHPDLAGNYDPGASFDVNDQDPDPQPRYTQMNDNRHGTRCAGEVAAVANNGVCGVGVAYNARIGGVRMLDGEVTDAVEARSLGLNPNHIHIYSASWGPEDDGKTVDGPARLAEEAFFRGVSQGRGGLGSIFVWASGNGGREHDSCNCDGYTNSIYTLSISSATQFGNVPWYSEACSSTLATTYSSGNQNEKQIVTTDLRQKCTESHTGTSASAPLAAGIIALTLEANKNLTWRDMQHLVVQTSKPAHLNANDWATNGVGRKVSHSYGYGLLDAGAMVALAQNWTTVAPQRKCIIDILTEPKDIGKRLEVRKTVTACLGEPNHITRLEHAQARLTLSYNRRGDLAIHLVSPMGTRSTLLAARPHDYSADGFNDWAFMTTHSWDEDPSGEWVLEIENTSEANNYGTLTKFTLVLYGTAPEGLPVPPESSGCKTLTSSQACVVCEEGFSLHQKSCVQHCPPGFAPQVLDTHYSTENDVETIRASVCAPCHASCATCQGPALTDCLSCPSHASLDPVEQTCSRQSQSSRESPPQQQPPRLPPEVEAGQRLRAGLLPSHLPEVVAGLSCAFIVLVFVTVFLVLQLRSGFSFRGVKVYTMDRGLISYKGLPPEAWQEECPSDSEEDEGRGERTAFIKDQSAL

With CANLVYSTTSAGNASASA [HC1388] the “furin cleavage Z-score” value (7.5 min) was 1.17, the “furin cleavage Z-score” value (15 min) was -0.567 (inactive) and the “furin cleavage Z-score” value (30 min) was 1.86.

For CATTPCSFSWAGNASASA [HC1887], the “furin cleavage Z-score” value (7.5 min) was -1.16 (inactive), the “furin cleavage Z-score” value (15 min) was -1.65 (inactive) and the “furin cleavage Z-score” value (30 min) was 0.982 (inactive).

With CAKVPAAYAAAGNASASA [HC780] the “furin cleavage Z-score” value (7.5 min) was 0.0632 (inactive), the “furin cleavage Z-score” value (15 min) was -0.0412 (inactive) and the “furin cleavage Z-score” value (30 min) was -3.37 (inactive).

CARARRTLGHAGNASASA [FS-1684] was tested, and the “furin cleavage Z-score” value (7.5 min) was 6.43 (active), the “furin cleavage Z-score” value (15 min) was 8.11 (active) and the “furin cleavage Z-score” value (30 min) was 7.53 (active).

For CARARRDDPHAGNASASA [FS-2888], the “furin cleavage Z-score” value (7.5 min) was 5.71 (active), the “furin cleavage Z-score” value (15 min) was 7.99 (active) and the “furin cleavage Z-score” value (30 min) was 5.78 (active).

For CALTKRLKRHAGNASASA [FS-689], the “furin cleavage Z-score” value (7.5 min) was 12.6 (active), the “furin cleavage Z-score” value (15 min) was 12.3 (active) and the “furin cleavage Z-score” value (30 min) was 9.95 (active).

CARARRTTIYAGNASASA [FS-3151] was tested, and the “furin cleavage Z-score” value (7.5 min) was -0.153 (inactive), the “furin cleavage Z-score” value (15 min) was 1.46 and the “furin cleavage Z-score” value (30 min) was 4.35 (active).

CAYTTGPCTPAGNASASA [HC1193] was tested, and the “furin cleavage Z-score” value (7.5 min) was -1.22 (inactive), the “furin cleavage Z-score” value (15 min) was 0.109 (inactive) and the “furin cleavage Z-score” value (30 min) was -1.36 (inactive).

CALSPGALVVAGNASASA [HC1104] was tested, and the “furin cleavage Z-score” value (7.5 min) was -0.255 (inactive), the “furin cleavage Z-score” value (15 min) was 1.25 and the “furin cleavage Z-score” value (30 min) was 0.572 (inactive).

CAVVCNSMSYAGNASASA [HC98] was tested, and the “furin cleavage Z-score” value (7.5 min) was -1.2 (inactive), the “furin cleavage Z-score” value (15 min) was 0.223 (inactive) and the “furin cleavage Z-score” value (30 min) was -0.488 (inactive).

CAEGVFTGLTAGNASASA [HC940] was tested, and the “furin cleavage Z-score” value (7.5 min) was -0.801 (inactive), the “furin cleavage Z-score” value (15 min) was 0.108 (inactive) and the “furin cleavage Z-score” value (30 min) was -0.239 (inactive).

In the case of CAEGVTSTWVAGNASASA [HC2176], the “furin cleavage Z-score” value (7.5 min) is reported as 0.155 (inactive), the “furin cleavage Z-score” value (15 min) is reported as -0.512 (inactive) and the “furin cleavage Z-score” value (30 min) is reported as 0.24 (inactive).

CAGPVIQMYTAGNASASA [HC708] was tested, and the “furin cleavage Z-score” value (7.5 min) was -1.34 (inactive), the “furin cleavage Z-score” value (15 min) was -0.0874 (inactive) and the “furin cleavage Z-score” value (30 min) was 0.0794 (inactive).

With CAEAKRGSSSAGNASASA [FS-2476] the “furin cleavage Z-score” value (7.5 min) was -2.29 (inactive), the “furin cleavage Z-score” value (15 min) was -0.0771 (inactive) and the “furin cleavage Z-score” value (30 min) was 0.074 (inactive).

With CARARRTKRHAGNASASA [FS-1255] the “furin cleavage Z-score” value (7.5 min) was 11.2 (active), the “furin cleavage Z-score” value (15 min) was 11.8 (active) and the “furin cleavage Z-score” value (30 min) was 8.26 (active).

In the case of CALRKRRKRKAGNASASA [FS-1030], the “furin cleavage Z-score” value (7.5 min) is reported as 10.7 (active), the “furin cleavage Z-score” value (15 min) is reported as 11.4 (active) and the “furin cleavage Z-score” value (30 min) is reported as 9.12 (active).

CARSQPRGRRAGNASASA [HC188] was tested, and the “furin cleavage Z-score” value (7.5 min) was 4.16 (active), the “furin cleavage Z-score” value (15 min) was 5.3 (active) and the “furin cleavage Z-score” value (30 min) was 4.87 (active).

In the case of CARSQRRKKAAGNASASA [FS-865], the “furin cleavage Z-score” value (7.5 min) is reported as 4.39 (active), the “furin cleavage Z-score” value (15 min) is reported as 4.99 (active) and the “furin cleavage Z-score” value (30 min) is reported as 5.15 (active).

For CAFSQRRKRRAGNASASA [FS-775], the “furin cleavage Z-score” value (7.5 min) was 6.61 (active), the “furin cleavage Z-score” value (15 min) was 5.92 (active) and the “furin cleavage Z-score” value (30 min) was 6.42 (active).

With CARKQRKKKAAGNASASA [FS-1262] the “furin cleavage Z-score” value (7.5 min) was 0.332 (inactive), the “furin cleavage Z-score” value (15 min) was 1.6 and the “furin cleavage Z-score” value (30 min) was 1.96.

CAYTNVDQDLAGNASASA [HC711] was tested, and the “furin cleavage Z-score” value (7.5 min) was -0.889 (inactive), the “furin cleavage Z-score” value (15 min) was -0.433 (inactive) and the “furin cleavage Z-score” value (30 min) was -0.26 (inactive).

In the case of CALTVPASAYAGNASASA [HC253], the “furin cleavage Z-score” value (7.5 min) is reported as 0.273 (inactive), the “furin cleavage Z-score” value (15 min) is reported as -0.258 (inactive) and the “furin cleavage Z-score” value (30 min) is reported as 0.0356 (inactive).

CAGPRRPMRPAGNASASA [FS-785] was tested, and the “furin cleavage Z-score” value (7.5 min) was 0.568 (inactive), the “furin cleavage Z-score” value (15 min) was -0.102 (inactive) and the “furin cleavage Z-score” value (30 min) was -1.31 (inactive).

CACGDIINGLAGNASASA [HC657] was tested, and the “furin cleavage Z-score” value (7.5 min) was -0.652 (inactive), the “furin cleavage Z-score” value (15 min) was -0.156 (inactive) and the “furin cleavage Z-score” value (30 min) was 0.306 (inactive).

With CAENDTDVFVAGNASASA [HC426] the “furin cleavage Z-score” value (7.5 min) was -0.537 (inactive), the “furin cleavage Z-score” value (15 min) was 0.514 (inactive) and the “furin cleavage Z-score” value (30 min) was -0.867 (inactive).

For CALRFRRKRRAGNASASA [FS-826], the “furin cleavage Z-score” value (7.5 min) was 11.4 (active), the “furin cleavage Z-score” value (15 min) was 12.4 (active) and the “furin cleavage Z-score” value (30 min) was 10.4 (active).

In the case of CARCQRDAMCAGNASASA [FS-2651], the “furin cleavage Z-score” value (7.5 min) is reported as -1.14 (inactive), the “furin cleavage Z-score” value (15 min) is reported as 0.877 (inactive) and the “furin cleavage Z-score” value (30 min) is reported as 1.14.

CACRKRRKRCAGNASASA [FS-17] was tested, and the “furin cleavage Z-score” value (7.5 min) was 4.55 (active), the “furin cleavage Z-score” value (15 min) was 0.934 (inactive) and the “furin cleavage Z-score” value (30 min) was 1.07.

In the case of CAGRSEFKRCAGNASASA [FS-1331], the “furin cleavage Z-score” value (7.5 min) is reported as -0.855 (inactive), the “furin cleavage Z-score” value (15 min) is reported as -0.736 (inactive) and the “furin cleavage Z-score” value (30 min) is reported as -0.471 (inactive).

With CAVRNRRKRKAGNASASA [FS-1434] the “furin cleavage Z-score” value (7.5 min) was 8.59 (active), the “furin cleavage Z-score” value (15 min) was 9.19 (active) and the “furin cleavage Z-score” value (30 min) was 8.05 (active).

For CALRFCALARAGNASASA [HC620], the “furin cleavage Z-score” value (7.5 min) was 1.83, the “furin cleavage Z-score” value (15 min) was 0.507 (inactive) and the “furin cleavage Z-score” value (30 min) was -0.572 (inactive).

For CALREEVSFRAGNASASA [HC1231], the “furin cleavage Z-score” value (7.5 min) was -0.828 (inactive), the “furin cleavage Z-score” value (15 min) was -0.657 (inactive) and the “furin cleavage Z-score” value (30 min) was -0.791 (inactive).

For CAEMPRDRRRAGNASASA [FS-325], the “furin cleavage Z-score” value (7.5 min) was -1.37 (inactive), the “furin cleavage Z-score” value (15 min) was -0.519 (inactive) and the “furin cleavage Z-score” value (30 min) was -0.0256 (inactive).

CAAPPRRKRRAGNASASA [FS-976] was tested, and the “furin cleavage Z-score” value (7.5 min) was 7.74 (active), the “furin cleavage Z-score” value (15 min) was 7.56 (active) and the “furin cleavage Z-score” value (30 min) was 5.8 (active).

For CATGCVVIVGAGNASASA [HC999], the “furin cleavage Z-score” value (7.5 min) was 0.288 (inactive), the “furin cleavage Z-score” value (15 min) was -0.105 (inactive) and the “furin cleavage Z-score” value (30 min) was 1.66.

CATTPCCGSWAGNASASA [HC74] was tested, and the “furin cleavage Z-score” value (7.5 min) was -2.07 (inactive), the “furin cleavage Z-score” value (15 min) was -0.069 (inactive) and the “furin cleavage Z-score” value (30 min) was -1.52 (inactive).

For CAEFTLLTRIAGNASASA [FS-988], the “furin cleavage Z-score” value (7.5 min) was -0.861 (inactive), the “furin cleavage Z-score” value (15 min) was -1.86 (inactive) and the “furin cleavage Z-score” value (30 min) was 0.256 (inactive).

In the case of CALRFRRKRKAGNASASA [FS-825], the “furin cleavage Z-score” value (7.5 min) is reported as 9.84 (active), the “furin cleavage Z-score” value (15 min) is reported as 11 (active) and the “furin cleavage Z-score” value (30 min) is reported as 8.47 (active).

In the case of CALIFCHSKKAGNASASA [HC856], the “furin cleavage Z-score” value (7.5 min) is reported as -0.592 (inactive), the “furin cleavage Z-score” value (15 min) is reported as -0.736 (inactive) and the “furin cleavage Z-score” value (30 min) is reported as -0.784 (inactive).

In the case of CAMEEMSQHLAGNASASA [HC8], the “furin cleavage Z-score” value (7.5 min) is reported as 1.27, the “furin cleavage Z-score” value (15 min) is reported as 1.33 and the “furin cleavage Z-score” value (30 min) is reported as 0.916 (inactive).

In the case of CALASHPKRAAGNASASA [FS-1355], the “furin cleavage Z-score” value (7.5 min) is reported as -0.0202 (inactive), the “furin cleavage Z-score” value (15 min) is reported as 0.46 (inactive) and the “furin cleavage Z-score” value (30 min) is reported as -0.107 (inactive).

In the case of CAAAILRRHVAGNASASA [HC1110], the “furin cleavage Z-score” value (7.5 min) is reported as -1.81 (inactive), the “furin cleavage Z-score” value (15 min) is reported as 1.42 and the “furin cleavage Z-score” value (30 min) is reported as 1.16.

CALADREKRAAGNASASA [FS-683] was tested, and the “furin cleavage Z-score” value (7.5 min) was 5.37 (active), the “furin cleavage Z-score” value (15 min) was 7.31 (active) and the “furin cleavage Z-score” value (30 min) was 4.83 (active).

With CAAAIREKRAAGNASASA [FS-153] the “furin cleavage Z-score” value (7.5 min) was 10.5 (active), the “furin cleavage Z-score” value (15 min) was 11.2 (active) and the “furin cleavage Z-score” value (30 min) was 8.65 (active).
